Experimental data reported in PubChem BioAssay (NCATS).
Records with an inconclusive call do not appear. A number with no mark means an inactive call. Active and inactive are the calls of the source. Calls follow the shape of the dose curve; as a rule, active = well fitted cell-killing curve with a large enough effect; inconclusive = small, poorly fitted or top-dose-only effect, or effect the other way; inactive = no such curve, though single readings can be large or run the other way.
Potency is read from the fitted curve at half-maximal effect.

Test: Quantitative High-Throughput drug screen in 47 multiple myeloma cell lines against the NCATS MIPE library collection: ARD_JJKsccE7 cell viability assay (AID 1918929;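 as to viability: 100% = DMSO-only wells and 0% = media-only wells without cells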)
Conditions: ARD myeloma cell line viability, CellTiter-Glo, 48 h; series mostly up to 45.8 µM; viability: at the top concentration
Method in brief: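 Steps: seed 500 cells per well; pin-transfer MIPE 4.0 library; incubate 48 h at 37C, 5% CO2, humidified; add CellTiter-Glo, 5 min room temperature; read luminescence.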
In the case of `CCCCn1c(=O)n(Cc2ccccc2F)c(=O)c2[nH]c(Cc3ccc(NC(C)=O)cc3)nc21`, the “viability” value is reported as 124%. For `CC1(COc2ccc3c(c2)ncn3-c2ccc3cccc(N4CCC(N)CC4)c3n2)COC1`, the Potency was 5.9 µM (active). With `OCCn1cc(-c2ccc3c(c2)CCC3=NO)c(-c2ccncc2)n1` the Potency was 13.2 µM (active). With `CCc1cccc(CC)c1NC(=O)N1Cc2[nH]nc(NC(=O)c3ccc(N4CCN(C)CC4)cc3)c2C1` the Potency was 1.18 µM (active). For `COc1ccc(-c2oc3c(CC=C(C)C)c(O)cc(O)c3c(=O)c2O)cc1`, the “viability” value was 145%. For `CCCCCCOC(=O)N=C(N)c1ccc(NCc2nc3cc(C(=O)N(CCC(=O)OCC)c4ccccn4)ccc3n2C)cc1`, the Potency was 14.8 µM (active). For `CC(=O)O[C@]1(C(C)=O)CC[C@H]2[C@@H]3C=C(Cl)C4=CC(=O)[C@@H]5C[C@H]5[C@]4(C)[C@@H]3CC[C@@]21C`, the Potency was 23.5 µM (active). For `CN(C)CCOc1cc(-c2cn[nH]c2)ccc1NC(=O)C1COc2ccccc2O1` (centres undefined), the “viability” value was 90%. In the case of `CCOC(=O)[C@H]1O[C@H]1C(=O)N[C@@H](CC(C)C)C(=O)NCCC(C)C`, the “viability” value is reported as 126%. With `CCC[C@H](Nc1nc(-c2ccc(NC(=O)NCC)c(OC)c2)ncc1C)c1cccnc1` the Potency was 0.001 µM (active). For `COc1cc2ncnc(Nc3cc(Br)c(O)c(Br)c3)c2cc1OC`, the Potency was 13.2 µM (active). In the case of `CCNC(=O)Nc1ccc(Oc2ncnc(N)c2C=NOC)cc1Cl`, the Potency is reported as 5.9 µM (active). For `O=C(O)CCNc1cc(N2CCc3ccccc3CC2)nc(-c2ccccn2)n1`, the “viability” value was 133%. For `CN1CCN(c2ncc(-c3cc(Cl)cc(Cl)c3Cl)c(N)n2)CC1`, the “viability” value was 132%.
